Test results: PubChem BioAssay (NCI)
This is part of a sample that, as a whole, favours compounds with a hit. Of some 83,000 tested, about 20% had one in any assay.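 In brief: 96-well plates, 48 h treatment, single concentration, percent growth endpoint.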 Unmarked numbers belong to inactive results. Active and inactive are the calls of the source. Rule for the calls: active = growth percent below 10; inactive = the rest.

Assays:
Test in all cases: NCI-60 one-dose screen, 48 h (100 = growth as untreated, 0 = no growth, -100 = all killed)
Details in all cases: 10 µM unless noted
SR leukemia = test system: SR leukemia
RPMI-8226 leukemia = test system: RPMI-8226 leukemia
OVCAR-5 ovarian = test system: OVCAR-5 ovarian
OVCAR-4 ovarian = test system: OVCAR-4 ovarian
SK-OV-3 ovarian = test system: SK-OV-3 ovarian
IGROV1 ovarian = test system: IGROV1 ovarian
OVCAR-3 ovarian = test system: OVCAR-3 ovarian
HS 578T breast = test system: HS 578T breast
NCI/ADR-RES ovarian = test system: NCI/ADR-RES ovarian

SMILES | growth (SR leukemia) | growth (RPMI-8226 leukemia) | growth (OVCAR-5 ovarian) | growth (OVCAR-4 ovarian) | growth (SK-OV-3 ovarian) | growth (IGROV1 ovarian) | growth (OVCAR-3 ovarian) | growth (HS 578T breast) | growth (NCI/ADR-RES ovarian)
CC(C)c1ccc(Cc2cnc(NC(=O)c3cc(Br)cs3)s2)cc1 | 16.8% | 22.6% | 53.7% | 54.3% | 28.6% | 38% | 15.6% | 19.8% | 6.8% (active)
COc1c(C(=O)Nc2ccc(C)c(Br)c2)ccc2ccccc12 | 54.3% | 95.7% | 92.2% | 82.9% | 97.9% | 94.3% | 107% | 85.5% | 84.6%
N#Cc1ccc(O)c(C2=NCC(c3ccccc3)O2)c1 (stereo unspecified) | 38% | 33.3% | 84% | 9.62% (active) | 45.3% | 33.1% | 7.61% (active) | 77.2% | 1.45% (active)
COc1ccc(C(=O)C/C(=C\c2ccc(Cl)cc2)C(=O)NCc2ccccc2)cc1 | 60.3% | 75.7% | 99.5% | 105% | 79.3% | 86.3% | 100% | 86.4% | 89.1%
COC(=O)c1nc(-c2ccc(C)cc2)oc1S(=O)(=O)c1cccc(OC)c1 | 0.69% (active) | 94.2% | 92.1% | 107% | 105% | 81.5% | 77.8% | 110% | 103%
Cc1nc2sc(C(=O)Nc3cccc(Br)c3)c(N)c2cc1C(O)c1ccccc1 (stereo unspecified) | 13.4% | 11.1% | 57% | 70.5% | 35.6% | 32.1% | 8.16% (active) | 21% | 11.7%
Cc1cc(=O)oc2cc(OCc3nn4c(Nc5nc6ccccc6s5)c(-c5ccccc5)nc4s3)ccc12 | 94.7% | 82.6% | 97.5% | 61.4% | 92% | 89.2% | 95.3% | 78.1% | 84.6%
COc1ccc(F)cc1/C=C/C(=O)/C=C(/C=C/c1cc(F)ccc1OC)OB(F)F | -0.793% (active) | -13.5% (active) | 48.9% | 28.8% | 97% | 25% | 1.71% (active) | – | 19.8%
O=C(CSc1nc2ccc([N+](=O)[O-])cc2[nH]1)Nc1ccc([N+](=O)[O-])cc1 | 10.7% | -17.5% (active) | – | 1.39% (active) | 27% | 37.7% | 18.5% | 31.7% | 36.3%
CN(C)c1ccc(-c2c(C#N)c(N)nn2C(=O)c2ccc(NC(=O)c3ccccn3)cc2)cc1 | 98.6% | 95.5% | 95.7% | 105% | 108% | 79.1% | 102% | 93.9% | 96.4%
CC(C)c1ccc(C(=O)Nc2nc3ccc(O)c(CN(C)C)c3s2)cc1 | 32.9% | 70.1% | 70.1% | 74.4% | 90.8% | 80.7% | 91.3% | 86.8% | 87.8%
COC1=CC(c2ccc[nH]2)=N/C1=C\c1[nH]c(C)c(C(=O)OC(C)C)c1C | 11.8% | -34.6% (active) | -40.2% (active) | -49.7% (active) | 7.3% (active) | -41.5% (active) | -53.9% (active) | -32.8% (active) | -12.5% (active)
CCOC(=O)c1cc2c(n1C)-c1nc(NC(C)=O)sc1CCC2 | 72.6% | 79% | 117% | 80.4% | – | 69.2% | 85.7% | 60.5% | 85.1%
COC12C=C/C(=C(/C(=O)OCc3ccncc3)C(=O)CCCCCCCCC3(OC)C=C/C(=C(/C(=O)OCc4ccncc4)C(=O)CCCCCCCC1)O3)O2 | -16.2% (active) | -24.7% (active) | -20.7% (active) | -2.29% (active) | 40.1% | -32.2% (active) | -74.3% (active) | 34.6% | 5.85% (active)
Cc1cc(N2CCN(CCNc3ccnc4cc(Cl)ccc34)CC2)nc(N2CCOCC2)n1 | 3.62% (active) | 35.3% | 92.9% | 53.8% | 85.2% | – | 73.1% | 85.8% | 66.1%
C=C(C)[C@@H]1CCC[C@]2(COS(=O)(=O)c3ccc(C)cc3)CC[C@]3(C)[C@@H](CC[C@@H]4[C@@]5(C)CCCNC(C)(C)[C@@H]5CC[C@]43C)[C@@H]12 | -46.1% (active) | -14.8% (active) | 63.3% | -64.4% (active) | 98.7% | -87.1% (active) | -87.7% (active) | 61.4% | -3.42% (active)
c1cnc2c(-c3nc4ccc5[nH]ncc5c4c4c3CCCC4)c[nH]c2c1 | 5.93% (active) | 34.5% | 37.3% | 27.9% | 51.5% | 18% | 26.4% | 63.4% | 80.6%
CCOC(=O)c1c(NC(=O)c2ccc(Cl)cc2)sc2c(CN(C)C)c(O)ccc12 | -8.09% (active) | -13% (active) | 95.2% | 73.5% | 81.6% | 66.1% | 105% | 79.2% | 73.3%
COC1/C=C/OC2(C)Oc3c(C)c(O)c4c(O)c(c(/C=N/Nc5ccc([N+](=O)[O-])cc5[N+](=O)[O-])c(O)c4c3C2=O)NC(=O)C(C)=C/C=C/C(C)C(O)C(C)C(O)C(C)C(OC(C)=O)C1C (stereo unspecified) | 7.02% (active) | 7.67% (active) | 48.3% | 35% | – | 28.5% | -42.1% (active) | 20% | 76.7%
